From PubChem BioAssay come the findings set out here.

Assay [1] has as its system XIP peptide (Xip251-270) binding. The assay is described as follows: XIP fragment 251-270 binding compounds – biochemical, small-molecule microarray, fluorescence 635/667 nm, 0.1 µg/mL protein, primary screen (AID 1182). Particulars: fluorescent protein binding, 635 nm, higher = more signal, called active from +8 up or from −8 down.
Assay [2] has as its system XIP peptide (Xip251-270). Briefly: compounds binding XIP fragment 251-270 – biochemical, small-molecule microarray, fluorescence 635/667 nm, 0.5 µg/mL protein, primary screen (AID 1183). Particulars: fluorescence 635 nm, higher = more signal.
A short description of assay [3]: blood-stage malaria parasite viability loss – strain 3D7, DAPI fluorescence, 100 nL, primary screen (AID 1184).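 Note: parasites grown inside human red blood cells in medium with human serum.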 As to conditions: P. falciparum 3D7 growth, 3 d, higher = more signal.
Assay [4] addresses Homeobox protein Hox-A13 (Mus musculus) (UniProt Q62424). Briefly: disruptors of Hoxa13 oligonucleotide interaction – biochemical, fluorescence polarization, labeled oligonucleotide, primary screen (AID 1185). As to conditions: Hoxa13:DNA binding, 15 min, higher = more signal, called active from +8 up or from −8 down.
A short description of assay [5]: blockers of DNA damage checkpoint Chk1 activation – imaging, HeLa, hydroxyurea, phospho-Chk1 antibody, percent positive cells, primary screen (AID 1186). As to conditions: hydroxyurea-induced phospho-Chk1 immunofluorescence imaging, higher = more signal.
Assay [6] in a line: blockers of DNA damage checkpoint Chk1 activation – imaging, HeLa, hydroxyurea, phospho-Chk1 nuclear intensity, primary screen (AID 1187). Particulars: hydroxyurea-induced phospho-Chk1 immunofluorescence imaging, higher = more signal.

Calls of active or inactive are those of the source. Unless noted, the rule behind the calls is not given here.

Homeobox protein Hox-A13 (Mus musculus), sequence (Q62424 whole entry, looked up): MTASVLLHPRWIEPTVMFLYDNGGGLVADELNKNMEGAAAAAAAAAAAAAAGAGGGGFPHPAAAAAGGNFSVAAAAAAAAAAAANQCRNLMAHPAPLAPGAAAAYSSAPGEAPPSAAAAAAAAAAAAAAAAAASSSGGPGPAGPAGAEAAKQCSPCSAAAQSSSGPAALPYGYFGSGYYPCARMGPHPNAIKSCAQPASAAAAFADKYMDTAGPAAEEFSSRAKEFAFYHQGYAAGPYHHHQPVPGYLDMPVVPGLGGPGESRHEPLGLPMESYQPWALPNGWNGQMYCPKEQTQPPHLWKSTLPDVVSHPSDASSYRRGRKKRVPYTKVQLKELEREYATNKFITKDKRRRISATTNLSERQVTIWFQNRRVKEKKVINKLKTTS

As to `CC[C@@H](c1ccccc1)n1c(=O)n2n(c1=O)[C@H]1[C@H](O)[C@@H]3O[C@@H]3C(=NOCC=C(C)CCC=C(C)C)[C@H]1CC2`, the composite z-score is 0.17 (inactive) in assay [1] and 0.4 in assay [2]. For the same molecule, the z-score in assay [3] was -0.444; in assay [4] it was -3.96 (inactive).
The corresponding values for `COc1ccc(O[C@H]2C=C[C@@H](c3ccccc3)O[C@@H]2CON=C[C@@H](C)[C@H](OCc2ccccc2)C(C)C)cc1` are 0.0702 (inactive), -0.126, -0.118 and -0.538 (inactive).
On the same counts, the results for `CC(=O)C[C@H](O)[C@@H](NC(=O)OC(C)(C)C)C(C)C` are -0.0306 (inactive), -0.161, -1.24 and 0.787 (inactive).
The corresponding values for `CC(CCC(=O)OC[C@H]1O[C@H](C#Cc2ccccc2)C=C[C@@H]1Oc1ccc(C)cc1)=NOC[C@@H](O)COCc1ccco1` are -0.729 (inactive), -0.205, 0.177 and -3.65 (inactive).
`C=CCC(OC(C)=O)[C@@H]1[C@@H](N(Cc2cc3ccccc3o2)C(=O)Cc2ccc(F)cc2)c2cc(OCCCO)ccc2N1C(=O)Cc1ccc(OC)cc1` (some centres not stated): the composite z-score in assay [1] is -0.386 (inactive); in assay [2], -0.0246. The z-score was 0.163 in assay [3], -2.68 (inactive) in assay [4], 0.784 (inactive) in assay [5] and 0.0687 (inactive) in assay [6].
Take `CCOC(=O)[C@H](Cc1ccccc1)NC(=O)CCC1CC(OC(=O)NCc2ccc3c(c2)OCO3)CC2(CCCC(COC(=O)NCC3CCCCC3)O2)O1` (some centres not stated): the composite z-score was -0.292 (inactive) in assay [1] and 0.646 in assay [2]. In addition, the z-score is -1.96 in assay [3] and -2.6 (inactive) in assay [4].
In the case of `CC(CCC(=O)OC[C@H]1O[C@H](C#Cc2ccccc2)C=C[C@@H]1Oc1ccc(C)cc1)=NOC[C@@H](O)[C@H]1O[C@@H]2OC(C)(C)O[C@@H]2[C@H]1O`, the composite z-score was 0.0901 (inactive) in assay [1] and -0.823 in assay [2]. Moreover, the z-score was -0.521 in assay [3] and -2.3 (inactive) in assay [4].
On the same counts, the results for `CCN1C(=O)[C@H]2[C@H]3[C@H](O)[C@H](O)CC(=NOC[C@@H](C)[C@H](OCc4ccccc4)C(C)C)[C@@H]3CC[C@H]2C1=O` are 0.185 (inactive), 0.757, 0.605 and -6.43 (inactive).
The corresponding values for `CO[C@@H]1COC(=O)CCC[C@@H](C)[C@H](OC)COC(=O)[C@H](Cc2ccccc2)NC(=O)CC=C[C@H]1C` are 0.0232 (inactive), -0.282, -1.34 and -3.5 (inactive).
For `CC(CCN1CCc2nc(-c3ccccc3)c(-c3ccccc3)cc2C1)=NO[C@@H](C)c1cn([C@H](CO)Cc2ccccc2)nn1`, the composite z-score is -0.416 (inactive) in assay [1] and -0.346 in assay [2]. The z-score in assay [3] is -0.17; in assay [4] it was -4.81 (inactive).
On to `CC(C)=CCCC(C)=CCON=C1C[C@@H](O)[C@@H](O)[C@@H]2[C@@H]3C(=O)N(C[C@@H]4CCCO4)C(=O)[C@@H]3CC[C@@H]12`, for which the composite z-score in assay [1] was 0.0561 (inactive); in assay [2] it was 0.539. In addition, the z-score in assay [3] is 1.55; in assay [4], 0.264 (inactive).
On to `O=C1[C@H]2[C@H]3[C@H](O)[C@H](O)CC(=NOCc4ccccc4)[C@H]3CC[C@H]2C(=O)N1c1cccc(Oc2ccccc2)c1`, for which the composite z-score in assay [1] was 0.297 (inactive); in assay [2], 0.723. Besides, the results for the z-score in assay [3] and in assay [4] were -0.835 and -1.3 (inactive), respectively.
With `CO[C@@H]1COC(=O)[C@@H]2CCCN2C(=O)[C@@H](C)COC(=O)[C@H](COCc2ccccc2)NC(=O)CC=C[C@H]1C`, the composite z-score in assay [1] is -0.33 (inactive); in assay [2] it was 0.0728. Besides, the z-score in assay [3] was -0.67; in assay [4], -0.767 (inactive).
On the same counts, the results for `CCOC(=O)[C@H](CC(C)C)NC(=O)CCC1CC(OC(=O)NCCc2ccc(F)cc2)CC2(CCCC(COC(=O)NCc3ccccc3)O2)O1` (some centres not stated) are 0.137 (inactive), 0.461, -2.06 and -7.01 (inactive).
The corresponding values for `CCOC(=O)[C@H](CC(C)C)NC(=O)CCC1CC(OC(=O)NCc2cccc3ccccc23)CC2(CCCC(COC(=O)NCCc3ccccc3OC)O2)O1` (some centres not stated) are 1.05 (inactive), 0.623, -1.83 and -3.13 (inactive).
Turning to `C=C(/C(=C/C[C@H](OC(=O)c1ccncc1)c1ccc(OCCO)cc1)c1cnc2ccccc2c1)C(C)C`, the composite z-score in assay [1] is 0.782 (inactive); in assay [2], 0.528. Also, the z-score is -2.84 in assay [3], -3.29 (inactive) in assay [4], 0.118 (inactive) in assay [5] and -0.0461 (inactive) in assay [6].
As to `O=C1C2C=CC(C(O)c3ccc([N+](=O)[O-])cc3)N(Nc3ccc([N+](=O)[O-])cc3)C2C(=O)N1c1ccccc1` (configuration not stated), the composite z-score in assay [1] is 1.39 (inactive); in assay [2] it was 0.813. The z-score in assay [3] is -0.498; in assay [4], -4.02 (inactive); in assay [5] it was 0.822 (inactive); in assay [6], -0.512 (inactive).
As to `COCCOC(=O)N1C(=O)[C@@]2(c3ccccc31)[C@H](C(N)=O)[C@H]1C(=O)O[C@H](c3ccccc3)[C@H](c3ccccc3)N1[C@@H]2c1ccccc1OCCO`, the composite z-score in assay [1] is 3 (inactive); in assay [2], 0.801. For the same molecule, the z-score in assay [3] is -0.418; in assay [4] it was -4.4 (inactive); in assay [5], 0.228 (inactive); in assay [6] it was 0.42 (inactive).
For `COCCCNC(=O)[C@]1(Cc2ccccc2)N=C(c2ccc(OCCCO)cc2)O[C@@H]1c1ccccc1`, the composite z-score in assay [1] is 2.03 (inactive); in assay [2] it was 0.825. In addition, the z-score in assay [3] is -2.17; in assay [4], -4.76 (inactive); in assay [5], -0.117 (inactive); in assay [6], -0.0405 (inactive).
Turning to `O=C1O[C@@H](c2ccccc2)[C@@H](c2ccccc2)N2[C@@H](c3ccc(OCCO)cc3)[C@]3(C(=O)Nc4ccccc43)[C@@H](C(=O)N3CCN(c4ncccn4)CC3)[C@H]12`, the composite z-score was 0.0629 (inactive) in assay [1] and 0.812 in assay [2]. Besides, the z-score is -2.11 in assay [3], 1.84 (inactive) in assay [4], 0.189 (inactive) in assay [5] and 0.644 (inactive) in assay [6].
